Most compounds without a hit are left out; they make up all but 12% or so of the library.
BAZ2B inh: qHTS Assay for Inhibitors of BAZ2B; AlphaScreen BAZ2B-H3K14Ac peptide displacement; Potency, µM (top dose mostly 114 µM), actives largely listed as inhibitors; 360,000 compounds, 4.4% hits; Bromodomain adjacent to zinc finger domain protein 2B (Homo sapiens), Q9UIF8; further: nearly all actives have a fitted effect of over 60% in size
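In this displacement format the biotinylated H3(5-23) peptide acetylated at Lys14 serves as ligand at 50 nM, with BAZ2B at 50 nM in PBS pH 7.4 containing 0.01% Tween-20. Donor and acceptor beads are 10 ug/mL final.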
Sfp PPTase inh: qHTS Assay for Inhibitors of Bacillus subtilis Sfp phosphopantetheinyl transferase (PPTase); 4'-phosphopantetheinyl transferase ffp (Bacillus subtilis), Q9F4F7; Biochemical Sfp PPTase activity, qHTS; Potency, µM, most hits filed as inhibitors; 310,000 compounds, 3.5% hits;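 further: the enzyme is Sfp with the accession as filed and its product quenches rhodamine fluorescence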
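After 15 min at room temperature with compound, 15 nM Sfp received 5 uM rhodamine-CoA plus 12.5 uM BHQ-2-ybbR (50 mM Hepes pH 7.6, 10 mM MgCl2). Rate came from the fluorescence difference over 30 min, ex 525/em 598 nm.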
G9a block: qHTS Assay for Inhibitors of Histone Lysine Methyltransferase G9a; G9a H3K9 monomethylation, AlphaScreen, 2 h; 350,000 compounds, 8.8% hits; Potency, µM (titrated, usually from 102 µM), actives largely listed as inhibitors; further: nearly all actives have a fitted effect of over 75% in size
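AlphaScreen detection with an anti-monomethyl H3K9 antibody quantified product after a 2 h room-temperature reaction containing 500 nM biotinylated H3K9 peptide, 20 µM SAM and 20 nM enzyme, which had been preincubated 15 min with compound.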
JMJD2A Tudor: qHTS Assay for Inhibitors of JMJD2A-Tudor Domain. 390,000 compounds, 4.4% hits. Lysine-specific demethylase 4A (Homo sapiens), O75164. Potency, µM (series often up to 114 µM), hits mostly inhibitors. AID 504339, 2011. AlphaScreen JMJD2A-Tudor / H3K4me3 peptide binding; further: nearly all actives have a fitted effect of over 50% in size
Target sequence (O75164 whole entry, looked up, the tested form may be a part): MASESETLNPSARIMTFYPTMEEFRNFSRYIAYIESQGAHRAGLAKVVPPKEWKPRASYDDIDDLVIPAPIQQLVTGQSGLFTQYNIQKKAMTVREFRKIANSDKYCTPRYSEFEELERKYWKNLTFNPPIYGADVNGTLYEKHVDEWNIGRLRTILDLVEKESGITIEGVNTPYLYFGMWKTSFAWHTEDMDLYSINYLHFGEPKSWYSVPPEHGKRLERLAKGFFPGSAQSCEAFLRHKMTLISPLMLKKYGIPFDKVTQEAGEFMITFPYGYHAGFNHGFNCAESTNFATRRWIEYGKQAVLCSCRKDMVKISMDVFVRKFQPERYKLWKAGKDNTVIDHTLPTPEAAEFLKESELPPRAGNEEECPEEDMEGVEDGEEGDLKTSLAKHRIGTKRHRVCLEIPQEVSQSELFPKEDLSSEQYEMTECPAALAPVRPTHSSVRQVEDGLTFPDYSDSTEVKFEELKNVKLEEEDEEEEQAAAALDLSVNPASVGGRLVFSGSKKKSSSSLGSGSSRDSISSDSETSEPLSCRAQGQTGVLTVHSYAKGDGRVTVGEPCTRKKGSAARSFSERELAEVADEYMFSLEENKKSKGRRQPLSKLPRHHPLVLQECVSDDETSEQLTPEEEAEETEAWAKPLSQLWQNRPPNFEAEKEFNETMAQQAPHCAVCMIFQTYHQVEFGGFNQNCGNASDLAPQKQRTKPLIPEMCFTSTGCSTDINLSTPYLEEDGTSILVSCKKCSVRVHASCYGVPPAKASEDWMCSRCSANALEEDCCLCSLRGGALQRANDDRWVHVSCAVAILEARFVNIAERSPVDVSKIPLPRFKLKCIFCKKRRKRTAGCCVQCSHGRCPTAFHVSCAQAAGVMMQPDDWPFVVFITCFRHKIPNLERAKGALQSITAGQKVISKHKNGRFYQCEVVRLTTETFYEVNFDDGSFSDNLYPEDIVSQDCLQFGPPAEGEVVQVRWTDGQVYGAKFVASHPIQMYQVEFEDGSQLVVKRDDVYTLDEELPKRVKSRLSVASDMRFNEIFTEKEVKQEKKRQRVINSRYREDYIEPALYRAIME
HP1b chromo inh: HTS for Inhibitors of HP1-beta Chromodomain Interactions with Methylated Histone Tails. Chromobox protein homolog 1 (Homo sapiens), P83916. AlphaScreen HP1-beta / biotin-H3K9me3 peptide binding. Potency, µM (doses to about 114 µM), actives largely listed as inhibitors. AID 540317, 2011. 390,000 compounds, 0.56% hits; further: nearly all actives have a fitted effect of over 70% in size
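Compound inhibition of the preformed complex between 50 nM HP1-beta and 50 nM biotinylated H3K9me3 peptide was read by AlphaScreen. Buffer was PBS pH 7.4 with 0.01% Tween-20. Incubations ran 30 min at room temperature, with 10 ug/mL donor/acceptor beads.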
JMJD2E inh-1: Inhibitors of Human Jumonji Domain Containing 2E (JMJD2E): 8HQs - Round 1 | JMJD2E demethylase, FDH-coupled NADH fluorescence | AID 493212, 2011 | 130 compounds, 89% hits | Potency, µM (highest dose often 57 µM), most hits filed as inhibitors | shares compounds with BAZ2B inh
JMJD2E inh-2: Confirmation qHTS Assay for Inhibitors of Human Jumonji Domain Containing 2E (JMJD2E); shares compounds with JMJD2A Tudor; Recombinant JMJD2E, FDH-coupled NADH fluorescence (FDH is formaldehyde dehydrogenase); Potency, µM (series often up to 56.8 µM), usual class: inhibitors; 140 compounds, 93% hits
FDH counter: Counterscreen for JMJD2E Inhibitors: qHTS Assay for Inhibitors of Formaldehyde Dehydrogenase (FDH); shares compounds with JMJD2A Tudor; FDH enzyme assay, NADH fluorescence kinetic; Potency, µM (series often up to 56.7 µM), hits mostly inhibitors; 140 compounds, 10% hits
JMJD2E MALDI inh: MALDI-TOF-MS Assay for Inhibitors of Human Jumonji Domain Containing 2E (JMJD2E). shares compounds with JMJD2A Tudor. recombinant JMJD2E demethylation, MALDI-TOF-MS. Potency, µM, actives largely listed as inhibitors. 45 compounds, 90% hits;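 active means compounds whose IC50 for blocking JMJD2E demethylation is below 100 µM; inconclusive means dose dependent effect but IC50 above 100 µM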
A number is an active result; [ ] = remark or other dose. Unless noted, the call rests on the fitted dose curve; in most records, active means well fitted curve in the direction sought with a large enough effect; inconclusive means small, poorly fitted or top-dose-only effect, or another doubt; inactive means no such curve, though single readings can be large; an effect the other way counts as inactive or inconclusive.

Results for CC(C)CSc1n[nH]c(N)n1 ?
BAZ2B inh: inactive; Sfp PPTase inh: inactive; G9a block: inactive; JMJD2A Tudor: inactive; HP1b chromo inh: inactive

How did COc1ccc(Nc2ncnc3c2cnn3-c2ccc(C)cc2)cc1Cl do in these assays?
BAZ2B inh: inactive; G9a block: inactive; JMJD2A Tudor: inactive; HP1b chromo inh: inactive

What do the screens show for `COc1ccc(Nc2cc(O)c3ncccc3c2)cc1`?
BAZ2B inh: 28µM; G9a block: inactive[12.7 µM]; JMJD2E inh-1: 11µM; JMJD2E inh-2: 9.1µM; FDH counter: inactive; JMJD2E MALDI inh: 22

How did CCOC(=O)C1CCN(Cc2nc3ccccc3c(=O)n2-c2ccc(F)cc2)CC1 do in these assays?
BAZ2B inh: inactive; Sfp PPTase inh: inactive; G9a block: inconclusive; JMJD2A Tudor: inactive; HP1b chromo inh: inactive

How did COC(=O)c1nnc(N[C@@H](Cc2c[nH]c3ccccc23)C(=O)OC)nc1C(=O)OC do in these assays?
Sfp PPTase inh: inactive

What do the screens show for `Oc1ccc(CNc2cccc(F)c2)c2cccnc12`?
JMJD2A Tudor: 56µM; JMJD2E inh-1: 1.1µM; JMJD2E inh-2: 1.1µM; FDH counter: inactive; JMJD2E MALDI inh: 14

Results for O=C(C1CCN(S(=O)(=O)N2CCOCC2)CC1)N1CCN(c2ccc(F)cc2)CC1 ?
BAZ2B inh: inactive; Sfp PPTase inh: inactive; G9a block: inconclusive; JMJD2A Tudor: inconclusive; HP1b chromo inh: inactive

How did CN(C)CCCNC(=O)c1ccc(-c2cc(O)c3ncccc3c2)cc1 do in these assays?
BAZ2B inh: 7.1µM; G9a block: inactive[12.7 µM]; JMJD2A Tudor: 20µM; HP1b chromo inh: inactive; JMJD2E inh-1: 32µM; JMJD2E inh-2: 16µM; FDH counter: inactive

What do the screens show for `CCOC(=O)N1CCN(Cc2nc3cc([N+](=O)[O-])ccc3n2C)CC1`?
BAZ2B inh: inactive; Sfp PPTase inh: inactive; G9a block: inactive; JMJD2A Tudor: inactive; HP1b chromo inh: inactive

Results for O=c1c2oc3ccccc3c2n(Cc2ccccc2F)c(=O)n1Cc1ccco1 ?
BAZ2B inh: inactive; G9a block: inactive; JMJD2A Tudor: inactive; HP1b chromo inh: inactive

Results for CN(C)c1ccc(-c2cc(O)c3ncccc3c2)cc1 ?
BAZ2B inh: inactive; G9a block: inactive[12.7 µM]; JMJD2A Tudor: inconclusive; HP1b chromo inh: inactive; JMJD2E inh-1: 16µM; JMJD2E inh-2: 16µM; FDH counter: inactive

Results for Oc1ccc(CNc2ccc(F)cc2Cl)c2cccnc12 ?
JMJD2A Tudor: 56µM; JMJD2E inh-1: 5.8µM; JMJD2E inh-2: 1.1µM; FDH counter: inactive; JMJD2E MALDI inh: 16

What do the screens show for `COC(=O)c1ccc(O)c2ncccc12`?
JMJD2E inh-1: 20µM; JMJD2E inh-2: 20µM; FDH counter: inactive

How did Oc1ccc(CNc2ccc(C(F)(F)F)cc2F)c2cccnc12 do in these assays?
JMJD2A Tudor: 50µM; JMJD2E inh-1: 2.2µM; JMJD2E inh-2: 2.2µM; FDH counter: inactive; JMJD2E MALDI inh: 20

What do the screens show for `Cn1c(SCC(=O)c2ccccc2)nnc1C1COc2ccccc2O1` (stereo unspecified)?
BAZ2B inh: inactive; Sfp PPTase inh: inactive; JMJD2A Tudor: inactive; HP1b chromo inh: inactive

How did Cc1ccc(NC(c2cccc(Cl)c2)c2nnc(-c3ccccc3)o2)cc1F (stereo unspecified) do in these assays?
BAZ2B inh: inconclusive; G9a block: inactive; JMJD2A Tudor: inactive; HP1b chromo inh: inactive

What do the screens show for `Cc1c(C(=O)NCc2ccccc2Cl)sc2nc3n(c(=O)c12)CCC3`?
BAZ2B inh: inactive; G9a block: inactive; JMJD2A Tudor: inactive; HP1b chromo inh: inactive

What do the screens show for `COc1cc(C2c3c(c(C)c(C)oc3=O)Oc3c(C)c(C)oc(=O)c32)ccc1OS(=O)(=O)c1ccc(C)cc1`?
BAZ2B inh: inactive; G9a block: inactive[2.33 µM]; JMJD2A Tudor: inactive; HP1b chromo inh: inactive

Results for O=C(CCCn1c(=O)c2ccccc2n(Cc2cccc(Cl)c2)c1=O)NCCc1ccc(Cl)cc1 ?
BAZ2B inh: inactive; G9a block: inactive; JMJD2A Tudor: inactive; HP1b chromo inh: inactive

Results for C=CCNC(=S)Nc1ccc(Cl)cc1F ?
BAZ2B inh: inactive; Sfp PPTase inh: inactive; G9a block: inactive; JMJD2A Tudor: inactive; HP1b chromo inh: inactive

Results for Oc1cc(-c2ccc(N3CCCCC3)nc2)cc2cccnc12 ?
BAZ2B inh: inactive; G9a block: inactive[12.7 µM]; JMJD2A Tudor: inactive; HP1b chromo inh: inactive; JMJD2E inh-1: 26µM; JMJD2E inh-2: 32µM; FDH counter: inactive

How did Oc1cccc2c(-c3nn[nH]n3)ccnc12 do in these assays?
BAZ2B inh: 3.2µM; G9a block: inactive[12.7 µM]; JMJD2A Tudor: 13µM; HP1b chromo inh: inactive; JMJD2E inh-1: 18µM; JMJD2E inh-2: 10µM; FDH counter: inactive; JMJD2E MALDI inh: 18

What do the screens show for `Oc1cc(-c2ccncc2)cc2cccnc12`?
BAZ2B inh: 2.8µM; G9a block: inactive[12.7 µM]; JMJD2A Tudor: 45µM; HP1b chromo inh: inactive; JMJD2E inh-1: 32µM; JMJD2E inh-2: 16µM; FDH counter: inactive; JMJD2E MALDI inh: 23

Results for NC(=O)c1ccnc2c(O)cccc12 ?
BAZ2B inh: 1.8µM; G9a block: inactive[0.501 µM]; JMJD2A Tudor: 22µM; HP1b chromo inh: inactive; JMJD2E inh-1: 3.2µM; JMJD2E inh-2: inconclusive; FDH counter: inactive

Results for N#Cc1cccc(S(=O)(=O)N2CCN(c3nc(-c4cccs4)nc4ccccc34)CC2)c1 ?
JMJD2A Tudor: inactive; HP1b chromo inh: inactive

Results for Oc1ccc(CNc2ccccc2Br)c2cccnc12 ?
JMJD2A Tudor: 50µM; JMJD2E inh-1: 3.5µM; JMJD2E inh-2: 3.5µM; FDH counter: inactive; JMJD2E MALDI inh: 24

Results for COc1ccc(-c2cc(=O)c3ccccc3o2)cc1 ?
BAZ2B inh: inactive; Sfp PPTase inh: inactive; G9a block: inactive[12.7 µM]; JMJD2A Tudor: inactive; HP1b chromo inh: inactive

Results for Cc1ccc(NCc2ccc(O)c3ncccc23)c(F)c1 ?
JMJD2A Tudor: 18µM; JMJD2E inh-1: 0.71µM; JMJD2E inh-2: 8.1µM; FDH counter: inactive; JMJD2E MALDI inh: 11

Assay outcomes as filed in PubChem BioAssay.
